Results: PubChem BioAssay
Active and inactive are the calls of the source.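 How the source made its calls: active means inhibition above the hit cutoff set in the earlier primary screen (cut at about 27% in these data); inactive means the rest.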

The compounds below were run against Protein phosphatase methylesterase 1 (Homo sapiens) (UniProt Q9Y570) (assay: PME-1 inhibitor activity retest, confirmation, biochemical, fluorescence polarization, FP-Rh probe, triplicate (AID 2171;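 further: 0% = enzyme with DMSO and 100% = wells lacking PME-1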)). Conditions: recombinant PME-1, FP-Rh probe fluorescence polarization; at 5.9 µM; stronger effect = higher value.
Chain of Protein phosphatase methylesterase 1 (Homo sapiens) (Q9Y570 whole entry, looked up): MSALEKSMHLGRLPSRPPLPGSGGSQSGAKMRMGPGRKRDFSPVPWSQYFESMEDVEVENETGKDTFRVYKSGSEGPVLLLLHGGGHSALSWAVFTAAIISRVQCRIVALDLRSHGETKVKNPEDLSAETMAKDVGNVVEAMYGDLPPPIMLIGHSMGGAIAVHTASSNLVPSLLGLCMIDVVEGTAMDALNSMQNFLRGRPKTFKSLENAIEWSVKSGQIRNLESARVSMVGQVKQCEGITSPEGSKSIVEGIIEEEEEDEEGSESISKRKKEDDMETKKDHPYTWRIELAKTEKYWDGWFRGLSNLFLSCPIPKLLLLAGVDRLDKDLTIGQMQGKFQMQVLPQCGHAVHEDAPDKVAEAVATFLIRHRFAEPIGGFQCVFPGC

Compound	inhibition
Cc1ccc(NC(=O)COc2cccc(/C=C3\SC(=S)N(CCC(=O)O)C3=O)c2)cc1Cl	26% (inactive)
COc1ccc(/C=c2\s/c(=C/C(=O)c3ccc(C)cc3)[nH]c2=O)c(OC)c1	18.9% (inactive)
CSc1ccccc1C(=O)NCCCn1ccnc1	5.36% (inactive)
O=C(CN1CCN(S(=O)(=O)c2ccc(Br)cc2)CC1)N/N=C/c1cc([N+](=O)[O-])ccc1Cl	21% (inactive)
O=[N+]([O-])c1ccc(N/N=C/c2cccc(O)c2O)cc1	23.3% (inactive)
N#CCC(=O)Nc1ccc(C(=O)OCc2ccccc2Oc2ccccc2)cc1	-74.3% (inactive)
COc1ccc(Nc2ncnc3sc(-c4ccccc4)cc23)cc1	10.1% (inactive)
CCOc1cc(/C=C2\N=C(SCC)SC2=O)cc([N+](=O)[O-])c1OC(C)=O	47.5% (active)
CCO[C@@H]1OC(C(=O)N2CCN(Cc3ccccc3)CC2)=C[C@H](c2cn(C(C)=O)c3ccccc23)[C@H]1CCCO	75.4% (active)
COc1cccc(N=Nc2c(=O)[nH]n3c(=O)c4c([nH]c23)CCC4)c1	36.8% (active)
COc1cc(/C=N\Nc2nc3ccccc3o2)cc(OC)c1OC	31.4% (active)
O=C(N=Nc1c(O)[nH]c2ccccc12)c1cccs1	42.6% (active)
Cc1ccc(-n2[nH]c(C)c(/C=N/Nc3ccc([N+](=O)[O-])cc3[N+](=O)[O-])c2=O)cc1C	33.5% (active)
O=c1nc(/C=C/c2cc([N+](=O)[O-])ccc2Cl)cc(C(F)(F)F)[nH]1	25.3% (inactive)
O=c1c2ccccc2nc(/C=C/c2c[nH]c3ccccc23)n1CCO	58.5% (active)
CN(C)S(=O)(=O)c1cccc(NC(=O)c2cc([N+](=O)[O-])ccc2N2CCCCC2)c1	43.2% (active)
COc1ccc(/C=C/c2c(-c3ccc(OC)cc3)oc3cccnc23)cc1	24.5% (inactive)
CCOC(=O)c1ccc(NC(=O)Nc2ccc3c4c(cccc24)C(=O)N3CC)cc1	16.2% (inactive)
O=C(NCCc1ccccc1)c1ccc2nc(-c3ccco3)c(-c3ccco3)nc2c1	15.6% (inactive)
N#CCCN(CCC#N)C(=O)C1c2ccccc2Oc2ccccc21	-4.23% (inactive)

Compound	inhibition
COc1ccc(N=Nc2nc3cc(Br)c(Br)cc3n2C)c(OC)c1	50.6% (active)
O=C(N/N=C/c1c[nH]c2ccccc12)c1cc(-c2ccc3ccccc3c2)n[nH]1	10.8% (inactive)
CC1=C([N+](=O)[O-])C(c2cccc(Br)c2)C2=C(N1)c1ccccc1C2=O (stereo not given)	11.9% (inactive)
O=C(c1ccccc1F)N1CCN(Cc2nc3sc4c(c3c(=O)[nH]2)CCCC4)CC1	19.9% (inactive)
C=CCn1c(NS(=O)(=O)c2ccccc2)c(S(=O)(=O)c2ccc(C)cc2)c2nc3ccccc3nc21	8.89% (inactive)
Cc1onc(NC(=O)NC(=O)c2c(Cl)cccc2Cl)c1Br	17.4% (inactive)
COc1ccc(O)c(/C=N/Nc2nc(C)cc(-c3ccccc3)n2)c1	39% (active)
Cc1ccc(-n2c(O)c(/C=N/Nc3ccc(S(=O)(=O)N4CCOCC4)cc3[N+](=O)[O-])c3ccccc3c2=O)c(C)c1	37.9% (active)
Cc1ccc2nc(/C(C#N)=C/c3ccc(O)c(O)c3)[nH]c2c1	17.9% (inactive)
Cc1oc(-c2ccc3ccccc3c2)nc1CN(C)C(C)c1ccncn1 (stereo not given)	4.93% (inactive)
Cc1ccc2sc(NNC(=O)c3cc(=O)c4ccccc4o3)nc2c1C	68.1% (active)
CCc1nnc(NC(=O)c2sc3nc4cc(C)ccc4cc3c2N)s1	31.8% (active)
N#Cc1ccccc1Cn1c(=O)n(-c2ccc(CC(=O)NCc3ccco3)cc2)c(=O)c2sccc21	38.4% (active)
CCCCNc1c2c3c(cccc3n(C)c1=O)C(=O)c1ccccc1-2	71.1% (active)
CCC(=O)NC(c1cccs1)c1cc([N+](=O)[O-])c2cccnc2c1O (stereo not given)	25.9% (inactive)
O=C1c2cccc3c(N4CCCCC4)ccc(c23)C(=O)N1c1cccc(O)c1	-13.8% (inactive)
Nc1ccc2nc(-c3cccc(-c4nc5ccc(N)cc5[nH]4)c3)[nH]c2c1	94.1% (active)
COc1cc(/C=N/NC(=O)C(Cc2c[nH]c3ccccc23)NC(=O)OCc2ccccc2)cc([N+](=O)[O-])c1O (stereo not given)	15.4% (inactive)
COc1ccc2[nH]c3c(N4CCc5ccccc5C4)ncnc3c2c1	30.2% (active)
Cc1cc(C(=O)N/N=C/c2cccc([N+](=O)[O-])c2)c(C)n1-c1ccccc1	-3.77% (inactive)
